Experimental data from PubChem BioAssay (NCI).
About 83,000 compounds went through this panel and 20% of them were active in at least one assay; those are over-represented in the sample as a whole.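 Cells were grown in 96-well plates and exposed to the test compound at a single concentration for 48 hours; results are reported as percent growth, with values below 10 considered active.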 Activity calls are given as the source filed them.

system: MDA-MB-435 melanoma; experiment: NCI-60 one-dose screen, 48 h (100 = growth as untreated, 0 = no growth, -100 = all killed); conditions: 10 µM unless noted
Experimental: Growth inhibition of the MDA-MB-435 human Melanoma tumor cell line is measured as a screen for anti-cancer activity. Cells are grown in 96 well plates and exposed to the test compound for 48 hours. Compounds are tested at a single concentration, which is 10^-5 M for most compounds. The reported endpoint is percent growth (GI% or GIPRCNT), where numbers from 0 - 100% represent growth inhibition, and numbers from -100% - 0 represent cell death. For example, a value of 40 represents 60% growth inhibition. A value of 0 means no net growth occurred over the course of the experiment. A value of -40 indicates 40% of cells at the beginning of the experiment died by the end of the experiment. A value of -100 means all cells are dead at the end of the experiment.
NCI-60 Human Tumor Cell Lines Screen was performed using the standard one-dose NCI protocol, which is described in more detail at https://dtp.cancer.gov/discovery_development/nci-60/default.htm.
Compounds with GIPRCNT values below 10 were considered active. Activity score was based on GIPRCNT using the following formula: […]
Score is 0 for GIPRCNT values of 100 or above, 50 for GIPRCNT values of 0, and 100 for GIPRCNT values of -100.

Row | SMILES | growth
1 | O=C(Nc1ccc(Oc2cccc(Cl)c2)c(Cl)c1)c1cccnn1 | 77.6% (inactive)
2 | C=CCn1cc(-c2nc3ccccc3s2)c2cc(-c3ccc4c5c(cccc35)C(=O)N(CCO)C4=O)ccc21 | 109% (inactive)
3 | O=C(C1=Cc2cc3ccccc3n2Cc2cnnn21)c1ccc(F)cc1 | 97.5% (inactive)
4 | O=S(=O)(NCCNc1nccc(-c2c(-c3ccc(F)c(O)c3)nc3sccn23)n1)c1ccc(Cl)cc1 | 3.65% (active)
5 | COc1ccc(Oc2ccc(/C=C/C(=O)c3cc4ccccc4oc3=O)cc2)cc1 | 89.3% (inactive)
6 | Cc1ccc(OCCOCCOCCOc2ccc(C)n(O)c2=S)c(=S)n1O | 56.3% (inactive)
7 | O=S(O)c1cc(Cl)cc(Cl)c1OCc1ccccc1 | 107% (inactive)
8 | O=C1c2cccnc2C(=O)c2c1c(C(=O)OCCc1ccccn1)c1ccccn21 | -10.7% (active)
9 | Cc1cc(C)c2c(c1)N(C)c1ncnc(-n3c(C)nc4cc(C)ccc43)c1CC2C (stereo not given) | 2.51% (active)
10 | C[N+]1=C(/C=C/c2ccccc2Cl)C(C)(C)c2ccccc21 | 100% (inactive)
11 | COc1ccc(/C=N/NC(=O)Cn2c(-c3ccc(S(C)(=O)=O)cc3)nc3ccccc32)cc1 | 97.8% (inactive)
12 | CC1(C)N=C(N)N=C(N)N1c1cc(Cl)ccc1Cl | 108% (inactive)
13 | O=C1Nc2ccc(Cl)cc2/C1=C/c1ccc[nH]1 | 96.5% (inactive)
14 | COc1cc(/C=C/C(=O)c2cccc(-n3cc(-c4ccc(Cl)cc4)[nH]c3=O)c2)ccc1O | 21.4% (inactive)
15 | CN(C)CCCn1c2c(c3ccncc3c1=O)C(=O)c1ccccc1-2 | 7.89% (active)
16 | NCCCNc1nc2ccccc2c2c(=O)c3cc(Cl)ccc3sc12 | -71.1% (active)
17 | COc1ccc(C(=O)/C=C/c2ccccc2)cc1S(N)(=O)=O | 96.5% (inactive)
18 | O=[N+]([O-])c1c(O)c(Cl)cc(Cl)c1Cl | 114% (inactive)
19 | COc1cc(Cc2cc(OC)c(O)c(OC)c2)cc(OC)c1O | 2.4% (active)
20 | CC1(C)CC(=O)C2=C(C1)C(c1ccc(Cl)cc1)n1ncc(C#N)c1N2 (stereo not given) | 103% (inactive)

Row | SMILES | growth
21 | C=CC(CC(c1ccccc1)(c1ccccc1)c1ccccc1)N(CC)CC (stereo not given) | 79.2% (inactive)
22 | CSc1ccc(N2C(=N)C(=S)N(c3ccc(C)cc3)C2=O)cc1 | 102% (inactive)
23 | OC1(c2ccccc2)c2ccccc2N(c2ccccc2)c2ccc(Cl)cc21 (stereo not given) | -81.5% (active)
24 | CC1(/C=C/c2ccc(-c3ccccc3)cc2)CCn2cnc3ncnc(c32)N1O (stereo not given) | 28.4% (inactive)
25 | CCOC(=O)C/C(=N\Nc1cc(=O)[nH]c2ccc(OC)cc12)C(=O)OCC | 99% (inactive)
26 | N#C/C(=C\c1ccc(-c2cccc(Cl)c2)o1)C(=O)Nc1ncc(Cc2ccc(Cl)cc2)s1 | 56.5% (inactive)
27 | CC(C)CCC[C@@H](C)[C@H]1CC[C@H]2[C@@H]3CC=C4c5sc(Nc6cc(C(F)(F)F)cc(C(F)(F)F)c6)nc5CC[C@]4(C)[C@H]3CC[C@]12C | 104% (inactive)
28 | C=C1C(=O)O[C@H]2[C@H]1CC/C(COC(=O)NCc1ccc(Cn3c(=O)sn(-c4ccccc4)c3=O)cc1)=C\CC[C@@]1(C)O[C@@H]21 | 33.4% (inactive)
29 | CCOC(=O)c1cnn(CC(C)O)c1NC(=O)NCc1cccc(F)c1 (stereo not given) | 107% (inactive)
30 | CNC(=O)c1cc(Oc2ccc3c(c2)sc2nc(-c4cc(C(F)(F)F)cc(C(F)(F)F)c4)cn23)ccn1 | 60.8% (inactive)
31 | Cc1ccc(OCCOCCOCCOCCOCCOc2ccc(C)n(O)c2=S)c(=S)n1O | 32.6% (inactive)
32 | C[C@@H]1NC(=O)[C@H](Cc2ccccc2)N(Cc2cccnc2)C1=O | 104% (inactive)
33 | CN(C)/C(N)=N/N=C(\c1ccccc1)c1ccccn1 | 113% (inactive)
34 | COc1ccc(/C=C(/C(=O)N2CCNCC2)c2cc(OC)c(OC)c(OC)c2)cc1O | -45% (active)
35 | Cc1cccc(NC(=O)N/C(N)=N/c2nc3ccccc3s2)c1 | 2.83% (active)
36 | C=CC(=O)Nc1cccc(Oc2nccc(Nc3nnc(-c4ccc(Br)cc4)s3)n2)c1 | 94.3% (inactive)
37 | COc1cc(-c2cc(-c3ccc(Nc4nc(Nc5ccc(Cl)cc5)nc(Nc5ccc(Cl)cc5)n4)cc3)no2)cc(OC)c1OC | 71.5% (inactive)
38 | COC(=O)c1ccc2c(c1)c1c(C)c3cnccc3c(C)c1n2C | 6.89% (active)
39 | CCC(C)(C)c1ccc(Nc2ccc(Nc3ccc(C(C)(C)CC)cc3)cc2)cc1 | 97.1% (inactive)
40 | C/C=C1/CN(CCCCC)CC[C@H]1C(=O)c1cc2ccccc2[nH]1 | 97.8% (inactive)
